Bioassay records from PubChem BioAssay.
CRFBP-R2 agonist: CRF-BP/CRF-R2 complex agonism; HEK293 CRF-R2/CRF-BP, calcium dye fluorescence (FLIPR); percent of saturating CRF peptide response; activation, % at 13.2 µM; 350,000 tested, 0.46% active; AID 588473;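 active means activation of at least 50%, plus an integration ratio under a set limit after plate pattern correction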;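 further: plate controls were neutral control wells without compound for no effect and CRF at EC100 for full effect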
Cardiac RTF inh: cardiac RTF calcium desensitization; P19429+P45379; IANBD-labeled cardiac RTF, Ca2+ fluorescence; inhibition, % at 7.15 µM; 340,000 tested, 0.12% active; AID 493244;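 active means inhibition above the mean inhibition of all tested compounds plus 3 SD, cut at about 17% in these data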;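 further: assay run at fixed EC70 calcium of 1.6 mM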
Myeloid diff 2: compounds promoting myeloid differentiation | ER-HoxA9 myeloid progenitors, lysozyme-GFP differentiation, flow cytometry | calls only at 10 µM | 360,000 tested, 1% active | AID 624256;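 active means normalized GFP-positive differentiation at or above the plate's own cutoff, the solvent-only control mean plus 3 SD; inconclusive means no clear call, values can overlap the other calls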;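 further: cells exposed to compound for four days before flow analysis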
CRFR2-BP antag: antagonists of CRF-binding protein/CRF-R2 receptor complex; HEK293 CRF-R2/CRF-BP, CRF-induced calcium fluorescence; inhibition, % at 11.8 µM; 350,000 tested, 0.59% active;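 active means inhibition of the ligand-induced calcium signal above about 50% at the single tested concentration, limit read from the data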
RTF Ca sens act: cardiac RTF calcium sensitization | activation, % at 7.2 µM | IANBD-labeled TnC RTF fluorescence at EC20 calcium; 0% EC20 calcium, 100% full calcium | P19429+P45379 | AID 493008 | 340,000 tested, 0.24% active;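 active means activation above the mean over all tested compounds plus 3 SD, cut at about 30% in these data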;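 further: rise in fluorescence read as greater calcium sensitivity of cardiac thin filaments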
* marks the source's active call; other numbers are inactive results; ! = not active in a repeat. The list is not random: actives were taken first. Their share in the collection is about 2.2%.

Results for O=C(NCC1CCCO1)c1cccc2c1C(=O)c1ccc(N3CCC(Cc4ccccc4)CC3)cc1S2(=O)=O (stereo not drawn) ?
CRFBP-R2 agonist: 83.4*; Cardiac RTF inh: -161.8; Myeloid diff 2: inactive; CRFR2-BP antag: -16.4; RTF Ca sens act: 61.3*

How did Cc1nc2ccccc2c(=O)n1CCc1ccccc1 do in these assays?
CRFBP-R2 agonist: -5.9; Cardiac RTF inh: -7.0; Myeloid diff 2: inactive; CRFR2-BP antag: -11.3; RTF Ca sens act: -3.5

Results for CCOc1ccc(NC(=O)CN2C(=O)NC(C)(c3ccc(OC(F)F)cc3)C2=O)cc1 (stereo not drawn) ?
CRFBP-R2 agonist: 73.7*; Cardiac RTF inh: -3.8; CRFR2-BP antag: -72.3; RTF Ca sens act: -5.6

What do the screens show for `O=C(OCc1ccccc1)N1CCC2CC1c1ccc(N3CCNCC3)cc12` (stereo not drawn)?
CRFBP-R2 agonist: 0.9; Myeloid diff 2: inactive; CRFR2-BP antag: 6.1

Results for O=S(=O)(Nc1nc2ccccc2nc1Nc1ccc(N2CCOCC2)cc1)c1cc(Cl)ccc1Cl ?
CRFBP-R2 agonist: 51.0*; Cardiac RTF inh: 1.3; Myeloid diff 2: inactive; CRFR2-BP antag: 49.6; RTF Ca sens act: 4.3

How did Cc1ccc(C(=O)N2CCN(C(=O)CN3CCOCC3)C2)cc1 do in these assays?
CRFBP-R2 agonist: -4.4; Cardiac RTF inh: -4.5; Myeloid diff 2: inactive; CRFR2-BP antag: 77.8*; RTF Ca sens act: 8.5

What do the screens show for `COc1cc(OC)c(OC)cc1/C=C/C(=O)c1ccc(NS(=O)(=O)c2ccc(C)cc2)cc1`?
CRFBP-R2 agonist: 19.6; Cardiac RTF inh: -28.6; Myeloid diff 2: active; CRFR2-BP antag: -79.4; RTF Ca sens act: 34.9*

How did COc1cc(C2C(C#N)=C(C)NC3=C2C(=O)c2ccccc23)cc(OC)c1OC (stereo not drawn) do in these assays?
CRFBP-R2 agonist: -0.7; Cardiac RTF inh: -6.0; Myeloid diff 2: active; CRFR2-BP antag: 30.2; RTF Ca sens act: -11.2

Results for C/C=C/C(=O)Nc1cccc(C2=NOC3(C2)C[C@@H](C(N)=O)N(C(=O)C(c2ccccc2)c2ccccc2)C3)c1 (stereo partly drawn) ?
CRFBP-R2 agonist: -0.6; Cardiac RTF inh: 4.7; Myeloid diff 2: inactive; CRFR2-BP antag: 5.0; RTF Ca sens act: 2.1

Results for CCOC(=O)Cn1c2c(c(=N)c3c1CCC3)CCC2 ?
CRFBP-R2 agonist: -0.4; Cardiac RTF inh: -2.1; Myeloid diff 2: inactive; CRFR2-BP antag: -3.2; RTF Ca sens act: 12.0

Results for C[C@H]1CNC(=O)c2c(C(=O)N3CCN(C(=O)OC(C)(C)C)CC3)ncn21 ?
Myeloid diff 2: inactive

Results for COc1ccc(S(=O)(=O)Nc2cccc3c2O[C@H](CN(C)CC2CCCCC2)[C@@H](C)CN([C@H](C)CO)C3=O)cc1 ?
CRFBP-R2 agonist: 0.7; Cardiac RTF inh: 4.8; Myeloid diff 2: inactive; CRFR2-BP antag: -3.6; RTF Ca sens act: -2.0

Results for O=c1c(/C=C(\O)c2ccc(F)cc2)nc2ccccc2n1-c1ccccc1 ?
CRFBP-R2 agonist: 163.1*; Cardiac RTF inh: -12.9; Myeloid diff 2: active; CRFR2-BP antag: -117.9; RTF Ca sens act: 51.4*

What do the screens show for `Nc1c(C(=O)Nc2ccc(S(=O)(=O)N3CCCC3)cc2)sc2nc3cc4c(cc3cc12)CCC4`?
CRFBP-R2 agonist: 24.6; Cardiac RTF inh: -14.6; Myeloid diff 2: active; CRFR2-BP antag: -61.1; RTF Ca sens act: 10.2

How did CC(C)(C)C(=O)NCc1ccc(C(=O)CN2C(=O)NC3(CCCC3)C2=O)s1 do in these assays?
CRFBP-R2 agonist: -0.3; Cardiac RTF inh: -1.1; Myeloid diff 2: inactive; CRFR2-BP antag: 2.7; RTF Ca sens act: -1.4

How did COc1ccc(CNC(=O)COC(=O)c2ccc(F)c(S(=O)(=O)N3CCCCC3)c2)cc1OC do in these assays?
CRFBP-R2 agonist: -0.8; Cardiac RTF inh: 6.6; Myeloid diff 2: inactive; CRFR2-BP antag: 18.0; RTF Ca sens act: -4.2

How did CCc1ccc(NC(=O)Nc2cnccn2)cc1 do in these assays?
CRFBP-R2 agonist: -2.0; Cardiac RTF inh: -2.5; Myeloid diff 2: inactive; CRFR2-BP antag: -0.3; RTF Ca sens act: -1.2

What do the screens show for `COCCCn1c(SCC(=O)Nc2ccccc2F)nnc1-c1ccoc1C`?
CRFBP-R2 agonist: -0.7; Cardiac RTF inh: -0.2; Myeloid diff 2: inactive; CRFR2-BP antag: 102.9*; RTF Ca sens act: -5.8

How did CCC(C)c1ccc(C(C)NC(=S)NCc2ccc(F)cc2)cc1 (stereo not drawn) do in these assays?
CRFBP-R2 agonist: 15.6; Cardiac RTF inh: 5.6; Myeloid diff 2: inactive; CRFR2-BP antag: -16.9; RTF Ca sens act: -2.9

How did CC(C)(C)c1ccc(C(=O)NNC(=O)CCc2ccccc2)cc1 do in these assays?
CRFBP-R2 agonist: 0.2; Myeloid diff 2: active; CRFR2-BP antag: 6.3

What do the screens show for `O=c1[nH]c2cc3c(cc2cc1C(c1nnnn1C1CCCCC1)N1CCSCC1)OCCO3` (stereo not drawn)?
CRFBP-R2 agonist: 54.1*; Cardiac RTF inh: 1.3; Myeloid diff 2: inactive; CRFR2-BP antag: -79.7; RTF Ca sens act: -1.1

What do the screens show for `C=C1C[C@]23C[C@@]1(O)CC[C@H]2[C@@]12C=C[C@H](O)[C@@](C)(C(=O)O1)[C@H]2[C@@H]3C(=O)O`?
CRFBP-R2 agonist: 0.4; Cardiac RTF inh: 13.9; Myeloid diff 2: active!; CRFR2-BP antag: -9.3; RTF Ca sens act: 2.7

Results for CCC12CC1(C(=O)OC)C(=O)N1CCc3c([nH]c4ccccc34)C12 (stereo not drawn) ?
Myeloid diff 2: inactive

How did O=C(NCCO)c1nc(C(=O)c2ccc(Cl)cc2)c2ccccc2n1 do in these assays?
CRFBP-R2 agonist: -4.0; Cardiac RTF inh: 4.2; Myeloid diff 2: inactive; CRFR2-BP antag: 71.1*; RTF Ca sens act: 5.1

Results for CCOC(=O)/C=C1\CC(C(=O)OCC)Oc2ccccc21 (stereo not drawn) ?
CRFBP-R2 agonist: -3.5; Cardiac RTF inh: -2.6; Myeloid diff 2: inactive; CRFR2-BP antag: 2.1; RTF Ca sens act: -7.8

How did Cn1c(-c2c(N)n(-c3ccccc3)c3nc4ccccc4nc23)nc2ccccc21 do in these assays?
CRFBP-R2 agonist: 85.8*; Cardiac RTF inh: -7.2; Myeloid diff 2: inactive; CRFR2-BP antag: -200.3; RTF Ca sens act: 9.1

Results for Cc1ccc(N(C(=O)Cn2nnc(-c3ccccc3)n2)C(C(=O)NC2CCCCC2)c2ccccn2)cc1C (stereo not drawn) ?
CRFBP-R2 agonist: -2.7; Cardiac RTF inh: -2.1; Myeloid diff 2: inactive; CRFR2-BP antag: 55.9*; RTF Ca sens act: 0.7

How did C/C(Cl)=C\Cn1c(NCCc2ccccc2)nc2c1c(=O)n(C)c(=O)n2C do in these assays?
CRFBP-R2 agonist: -0.1; Cardiac RTF inh: -12.2; Myeloid diff 2: active; CRFR2-BP antag: -16.8; RTF Ca sens act: 3.4

How did COc1ccc(CC(=O)NNS(=O)(=O)c2ccccc2)cc1OC do in these assays?
CRFBP-R2 agonist: 0.1; Cardiac RTF inh: -4.5; Myeloid diff 2: inactive; CRFR2-BP antag: -2.5; RTF Ca sens act: 8.3

How did N#CCC(=O)Nc1ccc(C(=O)OCC(=O)C23CC4CC(CC(C4)C2)C3)cc1 do in these assays?
CRFBP-R2 agonist: 0.3; Cardiac RTF inh: 3.4; Myeloid diff 2: active; CRFR2-BP antag: -17.9; RTF Ca sens act: -11.8
